The values that follow come from PubChem BioAssay.

Test [1] in a line: viability loss in pontine glioma line – cell-based, SU-DIPG-XIII, MIPE4.0, CellTiter-Glo, qHTS, dose response (AID 1347061; cut-off not given, nearly all actives have AC50 up to about 37 µM;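 further: cells exposed to compound for 48 hours before readout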). To be noted: CellTiter-Glo ATP luminescence.
A short description of test [2]: viability loss in pontine glioma line – cell-based, JHH-DIPG-1, MIPE4.0, CellTiter-Glo, qHTS, dose response (AID 1347062; cut-off not given, nearly all actives have AC50 up to about 27 µM;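 on AC50: cells exposed to compound for two days before readout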). The following applies: JHH-DIPG-1 viability, CellTiter-Glo ATP luminescence.
The nature of test [3]: viability loss in pontine glioma line – cell-based, SU-DIPG-IV, MIPE4.0, CellTiter-Glo, qHTS, dose response (AID 1347063).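 Further: compound exposure lasted 48 hours before the viability readout.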 The following applies: CellTiter-Glo ATP luminescence.
The nature of test [4]: viability loss in pontine glioma line – cell-based, SU-DIPG-XIII, MIPE5.0, CellTiter-Glo, qHTS, dose response (AID 1347064; cut-off not given, nearly all actives have AC50 up to about 23 µM;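 on AC50: cells exposed to compound for 48 hours before the viability read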). To be noted: CellTiter-Glo ATP luminescence.
Test [5] in a line: viability loss in pontine glioma line – cell-based, SU-DIPG-XXV, MIPE5.0, CellTiter-Glo, qHTS, dose response (AID 1347065; cut-off not given, nearly all actives have AC50 up to about 26 µM;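 further: cells exposed to compound for 48 hours before ATP readout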). To be noted: CellTiter-Glo ATP luminescence.
Test [6] in a line: growth inhibition of DIPG cells – cell-based, MIPE4.0 library, CellTiter-Glo luminescence, qHTS (AID 1347066).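 Further: cells exposed to compound for 48 hours before readout.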 The following applies: SU-DIPG-VI viability, CellTiter-Glo ATP luminescence.
Test [7] can be described thus: JHH-DIPG-1 glioma cell viability, MIPE5.0 library, CellTiter-Glo luminescence, qHTS (AID 1347067; cut-off not given, nearly all actives have AC50 up to about 26 µM;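 further: cells exposed to compound for 48 hours before readout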). To be noted: JHH-DIPG-1 glioma viability, CellTiter-Glo ATP luminescence.
The nature of test [8]: growth inhibition of DIPG cells – cell-based, MIPE5.0 library, qHTS (AID 1347068; cut-off not given, nearly all actives have IC50 up to about 30 µM;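 on IC50: cells exposed to compound for 48 hours before viability readout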). The following applies: SU-DIPG-XXV viability.
A short description of test [9]: compounds altering HSF1 focus formation in cells – imaging, Selleck Cancer Library (AID 1347162; in the data active means plate-normalised HSF1 focus index below about 0.46). To be noted: human cells, HSF1 nuclear foci imaging, at 10 µM; SSMD: measured here: HSF1 foci SSMD mean; cell count: measured here: cell number; plate-normalised HSF1 focus index: stronger effect = lower value.
Test [10] in a line: viability loss with induced miR-34 in A549 – imaging, A549 dox-inducible miR-34, nuclei and caspase counts, primary screen (AID 1347080;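 active means compounds whose cell count with miR-34 switched on is under 0.7 times the count with it off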). The following applies: A549 miR-34 inducible, Hoechst nuclei count, 48 h.
The nature of test [11]: MELAS cybrid and Rieske KO viability enhancers – cell-based, MELAS cybrids, Rieske KO mouse fibroblasts, CellTiter-Glo, primary screen (AID 1508586;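 active means mean z-score across replicates of 1.96 or higher in either the MELAS or the Rieske mutant cell line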;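 further: z relative to plate mean and SD of compound and empty wells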). The following applies: low glucose.
Setting [12] is: stronger effect = lower value, cell number ratio, induced over uninduced.
Setting [13] is: measured here: relative caspase fold change +Dox/-Dox.
[14] abbreviates: measured here: total cells with miR-34 induction, stronger effect = lower value.
Where [15] appears, read: measured here: total cells without miR-34 induction.

Molecules are shown by their SMILES. Results filed as inconclusive are left out. The source made the active and inactive calls. Unless noted, cut-off not given; nearly all actives show AC50 up to about 30 µM.

For `O=C(NCCCCN1CCOCC1)c1cc2ccccc2o1`, the compound was called inactive in test [1], in test [2], in test [3], in test [4], in [5] and in test [6]. In addition, the call in [8] was inactive. Further, the AC50 in test [7] is 23.5 µM (active).
On to `CCOC(=O)N1CCN(/[N+]([O-])=N/Oc2ccc([N+](=O)[O-])cc2C#N)CC1`, for which, in [1], the outcome was inactive. For the same compound, the concentration at half-maximal activity (AC50) in test [2] was 1.32 µM (active).
In the case of `C[C@@H]1CCO[C@H]2Cn3cc(C(=O)NCc4ccc(F)cc4F)c(=O)c(O)c3C(=O)N12`, the outcome in test [1] and in test [2] was inactive.
`O=C(O)c1ccc(-c2cc3cccnc3c(-c3ccc4nonc4c3)n2)cc1`: in test [1], the result was inactive. In addition, the AC50 in test [2] was 20.9 µM (active); in test [3], 26.4 µM (active).
Regarding `CNC(=O)[C@@H](NC(=O)[C@H](CC(C)C)[C@H](O)C(=O)NO)C(C)(C)C`, the compound was called inactive in [8]. Further, in test [9], the SSMD worked out at 3.3, the cell count is 6770 and the plate-normalised HSF1 focus index was 1.2 (inactive).
As to `CNC(=O)c1ccc(-c2cnc3ncc(Cc4ccc5ncccc5c4)n3n2)cc1F`, the compound was called inactive in [1], in [2], in test [3], in [4], in test [5] and in test [6]. For the same compound, in [8], the result was inactive.
For the compound `CCc1ccc(/C=C2/SC(=S)NC2=O)cc1`, the result in [1], in test [2], in test [3], in test [4], in test [5] and in test [6] was inactive. Moreover, the outcome in [7] and in test [8] was inactive. In addition, the fold change is 1 (inactive) in test [10] (setting [12]) and 1.81 in test [10] (setting [13]). The cell count in test [10] (setting [14]) was determined as 8940; in test [10] (setting [15]), 8930.
For the compound `CN1C(=O)C[C@H](C(=O)N[C@@H](Cc2cnc[nH]2)C(=O)N2CCC[C@H]2C(N)=O)NC1=O`, the call in test [1] was inactive.
Regarding `CCOC(=O)C1=C[C@@H](OC(CC)CC)[C@H](NC(C)=O)[C@@H](N)C1`, the compound was called inactive in test [1], in [2], in test [3], in test [4], in test [5] and in test [6]. Moreover, the outcome in test [7] and in test [8] was inactive. Further, the figures for the fold change in test [10] (setting [12]) and in test [10] (setting [13]) were 0.9 (inactive) and 1.08, respectively. Also, the results for the cell count in test [10] (setting [14]) and in [10] (setting [15]) were 9340 and 10400, respectively. For the same compound, the z-score is 0.348 (inactive) in test [11] (MELAS cybrid survival, CellTiter-Glo 48 h, stronger effect = higher value) and -0.618 in test [11] (Rieske KO mouse fibroblast survival, CellTiter-Glo 72 h).
With `CCCCN1CCC(CNC(=O)c2c3n(c4ccccc24)CCCO3)CC1`, the AC50 in test [1] was 6.62 µM (active); in test [3] it was 16.6 µM (active). The call in [2] was inactive.
Regarding `Cc1ccc(NC(=O)Nc2cc(C(F)(F)F)ccc2F)cc1Nc1ccc2c(c1)NC(=O)/C2=C\c1ccc[nH]1`, the AC50 was 18.7 µM (active) in test [1]; 18.7 µM (active) in test [2]; 4.18 µM (active) in [3]; 8.33 µM (active) in test [4]; 6.61 µM (active) in test [5]; 3.72 µM (active) in test [6]. Further, the AC50 in test [7] was 10.5 µM (active). The IC50 in [8] was 9.34 µM (active).
